# Only a selection was taken, and hits are over-represented in it overall. No count for the full screen is at hand.
# Tested on: T1, Caupolican (Caup) homeodomain DNA-binding domain
# T1 sequence: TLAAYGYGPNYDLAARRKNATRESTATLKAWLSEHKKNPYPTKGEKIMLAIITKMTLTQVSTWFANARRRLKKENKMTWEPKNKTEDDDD
# Test: PBM E-score (8-mer, recovered from the published 9-mer minima) (E-score (dimensionless, -0.5 to 0.5)); Drosophila protein; higher = stronger relative binding preference, active = 0.31 or more
# Summary of the method: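 Caup's homeodomain DNA-binding domain (residues 214-303) was made by in vitro transcription and translation and applied at 100 nM to custom-designed protein binding microarrays. Each value is an enrichment score that gives relative binding preference for a short DNA word, with higher meaning stronger. The 8-mer values were recovered from published 9-mer scores, each of which was the minimum of its two constituent 8-mer scores. A cutoff of 0.31 marks candidate sites.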
row,Sequence,PBM E-score
1,ACATGGAT,0.374 (active)
2,ATAAACAT,0.321 (active)
3,AAGCCAGG,-0.171 (inactive)
4,AATGTTAG,0.253 (inactive)
5,CACATGGA,0.156 (inactive)
6,ACATGAAA,0.314 (active)
7,GCGGTCTA,-0.0746 (inactive)
8,ACACCAGT,0.101 (inactive)
9,CCGAGTAG,-0.0123 (inactive)
10,AATTGCAT,0.0474 (inactive)
11,CTTAGACA,0.0709 (inactive)
12,ACAAGGAA,0.247 (inactive)
13,AATGTAAC,0.295 (inactive)
14,TCCTCTCA,-0.0753 (inactive)
15,ATTCGGAA,0.0171 (inactive)
16,AGGGTATC,-0.045 (inactive)
17,ACCATGAA,0.0242 (inactive)
18,ACCCCGAA,-0.106 (inactive)
19,AGAGGATA,0.0175 (inactive)
20,GGGCGCAA,-0.179 (inactive)
21,AAGTGTAT,0.144 (inactive)
22,TCATATAA,0.184 (inactive)
23,GAGATGTA,0.329 (active)
24,AATGCACT,0.108 (inactive)
25,AGGTTATG,0.044 (inactive)
26,AGCATGAG,0.104 (inactive)

row,Sequence,PBM E-score
1,ATATTACA,0.35 (active)
2,GCATGTTA,0.397 (active)
3,AATATACC,0.13 (inactive)
4,ATGTAGTC,0.331 (active)
5,GGGATATA,-0.0036 (inactive)
6,ATGTAAAA,0.354 (active)
7,AATAGCCT,-0.0311 (inactive)
8,ACAAGGTG,0.255 (inactive)
9,ACTCAGCA,0.0319 (inactive)
10,ATTCTCCG,-0.0182 (inactive)
11,GACAAGCC,0.212 (inactive)
12,ACCCCTCG,-0.218 (inactive)
13,ATAACATG,0.424 (active)
14,CCGTGTAA,0.35 (active)
15,TATTGACA,0.322 (active)
16,CGTTACAA,0.289 (inactive)
17,GCGTGTGA,0.0667 (inactive)
18,ATTAGGAA,0.0485 (inactive)
19,AGCGACCA,-0.01 (inactive)
20,ATATGTCA,0.305 (inactive)
21,AGTTGTAA,0.279 (inactive)
22,ACGAACCT,-0.0743 (inactive)
23,CGATGTGC,-0.0367 (inactive)
24,GGCATGGA,-0.0635 (inactive)
25,CCCGAATC,-0.201 (inactive)
26,CAGCGAAC,0.0117 (inactive)

row,Sequence,PBM E-score
1,AAGAACAT,0.357 (active)
2,ATGTAATG,0.37 (active)
3,AAAGAGTA,0.0035 (inactive)
4,AGCATGGG,-0.0663 (inactive)
5,AAACACAT,0.229 (inactive)
6,CTTGTTCC,≥ 0.337 (active)
7,AATTCAAG,0.118 (inactive)
8,TATGTAAA,0.327 (active)
9,CACAAGTA,0.205 (inactive)
10,CTCGTACC,0.0909 (inactive)
11,AGATGCTA,0.0221 (inactive)
12,ATCAACAG,0.109 (inactive)
13,AAGCCCCA,-0.232 (inactive)
14,CCTATGTC,0.176 (inactive)
15,GATGTAAC,0.306 (inactive)
16,CAGTGTAC,0.207 (inactive)
17,GCATCTAC,0.0527 (inactive)
18,GAAACATA,0.258 (inactive)
19,AGGACATG,0.38 (active)
20,CACAAGCA,0.15 (inactive)
21,ACTCTGCG,-0.03 (inactive)
22,AAAGTGGT,0.0391 (inactive)
23,ATTTGACA,0.347 (active)
24,ATGACAAT,0.274 (inactive)
25,AGTGGCCG,-0.226 (inactive)
26,GCCGTGTA,0.341 (active)

row,Sequence,PBM E-score
1,CATGTCGG,0.357 (active)
2,GTTATACA,0.329 (active)
3,GTCAACCA,0.0944 (inactive)
4,GTCTTGTA,0.352 (active)
5,AGTATACA,0.309 (inactive)
6,CAAATAGG,-0.00893 (inactive)
7,CACATGGG,-0.0556 (inactive)
8,CCGAGAAC,-0.0456 (inactive)
9,AGAACGCC,-0.114 (inactive)
10,ACCATGTC,0.408 (active)
11,GGTGGTTA,0.0166 (inactive)
12,CTGTATTA,0.159 (inactive)
13,ATGCTCGC,-0.0878 (inactive)
14,CAACACGA,0.267 (inactive)
15,GGGATTAC,0.0873 (inactive)
16,GGACAACC,0.169 (inactive)
17,CACATGGC,-0.0837 (inactive)
18,CCGTTCTC,-0.0675 (inactive)
19,ATTTGACC,-0.0206 (inactive)
20,ATTACGTA,0.173 (inactive)
21,CGGTGTTA,0.179 (inactive)
22,CATACCGC,-0.0667 (inactive)
23,ACTACAAG,≥ 0.378 (active)
24,TGCAGTAA,0.0534 (inactive)
25,CATTTGCG,0.00242 (inactive)
26,CGGCTATC,-0.134 (inactive)

row,Sequence,PBM E-score
1,GCGGTGCC,-0.251 (inactive)
2,GATATACA,0.263 (inactive)
3,CTACTCTC,-0.105 (inactive)
4,GATGCCTA,0.0242 (inactive)
5,ACTACAGG,0.199 (inactive)
6,CTACATGC,0.369 (active)
7,GCGAGAGA,-0.0945 (inactive)
8,GACAAAAC,0.137 (inactive)
9,CTTGTCGA,0.303 (inactive)
10,CGACAAGA,0.317 (active)
11,GACATGCC,0.35 (active)
12,ATATGTAG,0.297 (inactive)
13,GAAAGCAC,0.0573 (inactive)
14,ATACAAGC,0.316 (active)
15,ACATGCTA,0.352 (active)
16,CCCGTCGG,-0.289 (inactive)
17,CAACAATC,0.258 (inactive)
18,ACTAAACC,0.00838 (inactive)
19,AAGACATG,0.381 (active)
20,TGCATGCA,0.0646 (inactive)
21,CTTGCTGC,-0.0454 (inactive)
22,ACCAGGGC,-0.112 (inactive)
23,AATGTTCA,0.244 (inactive)
24,TATACATA,0.326 (active)
25,TACACATA,0.343 (active)
26,AGATACAA,0.296 (inactive)

row,Sequence,PBM E-score
1,TAACTATA,0.18 (inactive)
2,CTACATGA,0.36 (active)
3,AGTTGGTG,-0.0391 (inactive)
4,GTCGCGAA,0.00326 (inactive)
5,AATTGAGT,0.131 (inactive)
6,CCCGTGAA,-0.0554 (inactive)
7,CATACACA,0.309 (inactive)
8,ATGTTCAC,0.334 (active)
9,AACAAGAG,0.243 (inactive)
10,CTTGTATA,0.353 (active)
11,GCCATAAC,0.0397 (inactive)
12,CTGTCCGC,-0.11 (inactive)
13,CCTGTACA,0.32 (active)
14,ACGATGTC,0.261 (inactive)
15,AAAAGCCT,-0.0858 (inactive)
16,CTTGTCTA,0.281 (inactive)
17,AATTAGAG,0.00042 (inactive)
18,ATTGTTCC,0.112 (inactive)
19,AATGGCTC,-0.0437 (inactive)
20,TACAAAGA,0.239 (inactive)
21,GAATCGGA,-0.0551 (inactive)
22,ATTGTCAC,0.224 (inactive)
23,CATGTCCA,0.384 (active)
24,GTACATTA,0.322 (active)
25,ATACATCC,0.276 (inactive)
26,GATGTAGA,0.208 (inactive)

row,Sequence,PBM E-score
1,TGTTGTAA,0.377 (active)
2,ACCATGCC,-0.0174 (inactive)
3,TAAGAACA,0.313 (active)
4,CCGAGTCG,-0.169 (inactive)
5,GATTTGCC,-0.0122 (inactive)
6,GAGAATCA,-0.0157 (inactive)
7,AGTAAGAA,0.06 (inactive)
8,ATGTCGTA,0.337 (active)
9,AAATGTAG,0.0799 (inactive)
10,CATATGTC,0.277 (inactive)
11,ACACGATC,0.254 (inactive)
12,ATATGCAA,0.123 (inactive)
13,CACGGGAA,-0.0415 (inactive)
14,AACCATGG,0.0193 (inactive)
15,ATAGGCGA,-0.0622 (inactive)
16,CTGTCCCC,-0.0725 (inactive)
17,CAGCCTCC,-0.292 (inactive)
18,CTCTCCTC,-0.078 (inactive)
19,GCAGTACA,0.196 (inactive)
20,GTCTTGCA,0.0651 (inactive)
21,AAATAACT,0.19 (inactive)
22,ACGTACCT,0.0612 (inactive)
23,CATTGTAC,0.323 (active)
24,GTGCTCCA,-0.0875 (inactive)
25,GATGGCGA,-0.0291 (inactive)
26,CATGTCGC,0.363 (active)

row,Sequence,PBM E-score
1,AATGTACG,0.153 (inactive)
2,GGCTATAC,-0.0714 (inactive)
3,CAAGTAAG,0.0621 (inactive)
4,CTGTTCAA,0.0792 (inactive)
5,CATCCCGC,-0.146 (inactive)
6,GCGACAAC,0.224 (inactive)
7,GAGTTTAC,-0.00241 (inactive)
8,AAAATGTA,0.166 (inactive)
9,CGAATCTC,0.0162 (inactive)
10,ATGTTTCC,0.236 (inactive)
11,CCTGTATA,0.142 (inactive)
12,CCGCGTCC,-0.087 (inactive)
13,CAAACACC,0.126 (inactive)
14,CTCTTTTC,-0.1 (inactive)
15,AGATTGGC,-0.0959 (inactive)
16,CTATGACA,0.223 (inactive)
17,AGATGTTC,0.286 (inactive)
18,CTGAGCGC,-0.211 (inactive)
19,ATACACAA,≥ 0.341 (active)
20,ATTGTACC,0.2 (inactive)
21,ACTACAAC,0.363 (active)
22,CTGTATAA,0.186 (inactive)
23,AGATATCC,0.0875 (inactive)
24,CTGACATA,0.22 (inactive)
25,ATGTCTTA,0.284 (inactive)
26,TACATACA,0.415 (active)

row,Sequence,PBM E-score
1,AGAAGATC,-0.0662 (inactive)
2,CGTCTAAG,-0.13 (inactive)
3,CGTAACAA,0.243 (inactive)
4,CGACGATC,0.00125 (inactive)
5,CTTTGCTC,-0.0311 (inactive)
6,AGTCGAAA,0.0145 (inactive)
7,CTTGTACA,0.44 (active)
8,AGTTTTCC,-0.0223 (inactive)
9,ATGTTAAA,0.353 (active)
10,ATAGTACC,0.134 (inactive)
11,GACTACAA,0.222 (inactive)
12,CCGAGGGC,-0.267 (inactive)
13,CGACCCGA,-0.151 (inactive)
14,CGTTTCCC,-0.165 (inactive)
15,ATCCTGAG,-0.0222 (inactive)
16,AGTAAGAC,0.0795 (inactive)
17,CCTTCTAC,-0.131 (inactive)
18,ACAGTAAA,0.124 (inactive)
19,GAACATCA,0.259 (inactive)
20,CACTTCCG,-0.121 (inactive)
21,ACGAGGTG,0.0761 (inactive)

# Source: the supplement of paper PMC3724861
